Source: PubChem BioAssay AID1159580 (chemical genetic matrix, 2015)
Screen size: about 5,500 compounds; about 2,000 (36%) were called active. Roughly 18% stayed inconclusive and do not appear here. Rule as the data show it: active = normalized growth mostly below about 0.91 (no sharp cut-off); inconclusive = no clear call, values can overlap the other calls; inactive = mostly above about 0.92. Some of the results follow.

Assay: chemical genetic growth profiling, strain panel (AID 1159580);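 also: tested at 20 µM; growth read once vehicle control cultures reached saturation at 30 °C; 1 = growth at the plate median or of vehicle wells; lower values mean less growth of the strain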
Details: growth OD

Measured: normalized growth

COc1cc(OC)c2ccc(=O)oc2c1
active: S. cerevisiae deletion strains, locus YNL248C, strain rpa49, active compounds read low 0.872
inactive: S. cerevisiae deletion strains, locus YJR075W, strain HOC1, active compounds read low 1.01 | S. cerevisiae deletion strains, locus YKL009W, strain mrt4, active compounds read low 0.966 | S. cerevisiae deletion strains, locus YKL068W, active compounds read low 1.01 | S. cerevisiae deletion strains, locus YKL085W, strain MDH1 (second series), active compounds read low 1.01 | S. cerevisiae deletion strains, locus YKL085W, strain MDH1, active compounds read low 1.01 | S. cerevisiae deletion strains, locus YKL160W, strain elf1, active compounds read low 0.977 | S. cerevisiae deletion strains, locus YKL190W, strain CNB1, active compounds read low 1.01 | S. cerevisiae deletion strains, locus YKR001C, strain vps1, active compounds read low 0.945 | S. cerevisiae deletion strains, locus YKR026C, strain gcn3, active compounds read low 0.962 | S. cerevisiae deletion strains, locus YKR091W, strain srl3, active compounds read low 0.99 | S. cerevisiae deletion strains, locus YLL001W, strain dnm1, active compounds read low 0.94 | S. cerevisiae deletion strains, locus YLL026W, active compounds read low 0.973 | S. cerevisiae deletion strains, locus YLL041C, strain sdh2, active compounds read low 0.979 | S. cerevisiae deletion strains, locus YLR027C, strain aat2, active compounds read low 0.977 | S. cerevisiae deletion strains, locus YLR039C, strain RIC1, active compounds read low 0.974 | S. cerevisiae deletion strains, locus YLR058C, strain SHM2, active compounds read low 1.01 | S. cerevisiae deletion strains, locus YLR102C, strain apc9, active compounds read low 1.01 | S. cerevisiae deletion strains, locus YLR113W, strain HOG1, active compounds read low 1.02 | S. cerevisiae deletion strains, locus YLR221C, strain rsa3, active compounds read low 0.97 | S. cerevisiae deletion strains, locus YLR258W, strain gsy2, active compounds read low 0.952 | S. cerevisiae deletion strains, locus YLR262C, strain YPT6 (second series), active compounds read low 0.97 | S. cerevisiae deletion strains, locus YLR262C, strain YPT6, active compounds read low 0.992 | S. cerevisiae deletion strains, locus YLR268W, strain sec22, active compounds read low 1.01 | S. cerevisiae deletion strains, locus YLR320W, strain mms22, active compounds read low 0.897 | S. cerevisiae deletion strains, locus YLR330W, strain CHS5, active compounds read low 1 | S. cerevisiae deletion strains, locus YLR342W, strain FKS1 (second series), active compounds read low 1.03 | S. cerevisiae deletion strains, locus YLR342W, strain FKS1, active compounds read low 0.976 | S. cerevisiae deletion strains, locus YLR357W, strain rsc2, active compounds read low 1.05 | S. cerevisiae deletion strains, locus YLR370C, strain arc18, active compounds read low 0.981 | S. cerevisiae deletion strains, locus YLR371W, strain rom2, active compounds read low 1.01 | S. cerevisiae deletion strains, locus YLR384C, strain iki3, active compounds read low 0.975 | S. cerevisiae deletion strains, locus YLR418C, strain cdc73, active compounds read low 1.01 | S. cerevisiae deletion strains, locus YML016C, strain PPZ1, active compounds read low 1 | S. cerevisiae deletion strains, locus YML032C, strain rad52, active compounds read low 0.982 | S. cerevisiae deletion strains, locus YML120C, strain ndi1, active compounds read low 0.954 | S. cerevisiae deletion strains, locus YML124C, strain tub3, active compounds read low 1.01 | S. cerevisiae deletion strains, locus YMR058W, strain fet3, active compounds read low 0.957 | S. cerevisiae deletion strains, locus YMR078C, strain ctf18, active compounds read low 0.996 | S. cerevisiae deletion strains, locus YMR125W, strain sto1, active compounds read low 0.993 | S. cerevisiae deletion strains, locus YMR129W, active compounds read low 0.988 | S. cerevisiae deletion strains, locus YMR205C, strain PFK2, active compounds read low 0.97 | S. cerevisiae deletion strains, locus YMR223W, strain ubp8, active compounds read low 0.976 | S. cerevisiae deletion strains, locus YMR231W, strain pep5, active compounds read low 0.965 | S. cerevisiae deletion strains, locus YMR263W, strain SAP30, active compounds read low 0.992 | S. cerevisiae deletion strains, locus YMR307W, strain GAS1, active compounds read low 1.02 | S. cerevisiae deletion strains, locus YNL067W, strain RPL9B, active compounds read low 0.989 | S. cerevisiae deletion strains, locus YNL071W, strain lat1, active compounds read low 0.953 | S. cerevisiae deletion strains, locus YNL128W, strain TEP1, active compounds read low 1.01 | S. cerevisiae deletion strains, locus YNL153C, strain GIM3, active compounds read low 1.01 | S. cerevisiae deletion strains, locus YNL183C, strain NPR1, active compounds read low 0.946 | S. cerevisiae deletion strains, locus YNL209W, strain ssb2, active compounds read low 0.98 | S. cerevisiae deletion strains, locus YNL233W, strain BNI4, active compounds read low 1 | S. cerevisiae deletion strains, locus YNL250W, strain rad50, active compounds read low 0.992 | S. cerevisiae deletion strains, locus YNL271C, strain bni1, active compounds read low 0.99 | S. cerevisiae deletion strains, locus YNL298W, strain CLA4, active compounds read low 0.973 | S. cerevisiae deletion strains, locus YNL307C, strain MCK1, active compounds read low 0.988 | S. cerevisiae deletion strains, locus YNL322C, strain KRE1 (second series), active compounds read low 0.992 | S. cerevisiae deletion strains, locus YNL322C, strain KRE1, active compounds read low 1 | S. cerevisiae deletion strains, locus YNR049C, strain mso1, active compounds read low 0.982 | S. cerevisiae deletion strains, locus YNR052C, strain pop2, active compounds read low 0.989 | S. cerevisiae deletion strains, locus YOL006C, strain TOP1, active compounds read low 0.921 | S. cerevisiae deletion strains, locus YOL012C, strain htz1 1.64 | S. cerevisiae deletion strains, locus YOL147C, strain pex11, active compounds read low 1 | S. cerevisiae deletion strains, locus YOR001W, strain rrp6, active compounds read low 0.963 | S. cerevisiae deletion strains, locus YOR061W, strain CKA2, active compounds read low 1 | S. cerevisiae deletion strains, locus YOR069W, strain VPS5, active compounds read low 1.01 | S. cerevisiae deletion strains, locus YOR070C, strain gyp1, active compounds read low 0.964 | S. cerevisiae deletion strains, locus YOR080W, strain dia2, active compounds read low 0.969 | S. cerevisiae deletion strains, locus YOR083W, strain WHI5, active compounds read low 0.968 | S. cerevisiae deletion strains, locus YOR106W, strain vam3, active compounds read low 0.95 | S. cerevisiae deletion strains, locus YOR136W, strain idh2, active compounds read low 1.01 | S. cerevisiae deletion strains, locus YOR144C, strain elg1, active compounds read low 1.01 | S. cerevisiae deletion strains, locus YOR184W, strain ser1, active compounds read low 0.949 | S. cerevisiae deletion strains, locus YOR231W, strain MKK1, active compounds read low 0.991 | S. cerevisiae deletion strains, locus YOR265W, strain rbl2, active compounds read low 0.977 | S. cerevisiae deletion strains, locus YOR270C, strain vph1, active compounds read low 0.814 | S. cerevisiae deletion strains, locus YOR290C, strain snf2, active compounds read low 0.936 | S. cerevisiae deletion strains, locus YOR316C, strain cot1, active compounds read low 0.998 | S. cerevisiae deletion strains, locus YPL051W, strain arl3, active compounds read low 0.968 | S. cerevisiae deletion strains, locus YPL055C, strain LGE1, active compounds read low 0.971 | S. cerevisiae deletion strains, locus YPL078C, strain atp4, active compounds read low 0.957 | S. cerevisiae deletion strains, locus YPL106C, strain sse1, active compounds read low 0.926 | S. cerevisiae deletion strains, locus YPL240C, strain hsp82, active compounds read low 0.985 | S. cerevisiae deletion strains, locus YPL241C, strain CIN2, active compounds read low 1 | S. cerevisiae deletion strains, locus YPL256C, strain CLN2, active compounds read low 1.05 | S. cerevisiae deletion strains, locus YPR119W, strain clb2, active compounds read low 1 | S. cerevisiae deletion strains, locus YPR141C, strain kar3, active compounds read low 1 | S. cerevisiae deletion strains, locus YPR163C, strain tif3, active compounds read low 1.01 | S. cerevisiae deletion strains, locus YPR167C, strain met16, active compounds read low 0.995 | S. cerevisiae deletion strains, strain wtn01, active compounds read low 1 | S. cerevisiae strains, strain wild type, active compounds read low 1.01
